Among all 69,000 compounds or so, about 8,600 (12%) showed an effect of 50% or more. The sample as a whole holds a higher share of strong results than the screen did.
Test system: Plasmodium berghei
Assay: Screen against P. berghei liver stage (PbLuc), transformed with Luciferase, at 10uM
Format: functional, HepG2
Settings: tested at 10 uM

SMILES | INHIBITION [%]
CCN(CC)S(=O)(=O)c1ccc(CNC(=O)N2CCCCCC2)cc1 | 54.3
Cc1cc(S(=O)(=O)NC(=O)CCc2cncc(F)c2)c(C)s1 | 24.3
C=C(C)COc1cccc(CNC(CC)c2ccnn2C)c1 (centres undefined) | 66.6
COc1c(C(=O)NCC(C)Sc2ccccc2)c(C)nn1C (centres undefined) | 29.1
COC(=O)[C@H]1C[C@@H](O)CCN1S(=O)(=O)c1cc(Cl)ccc1OC | -16.9
Cn1cc(C[C@H]2[C@H](N3CCOCC3)CCN2C2CCOCC2)cn1 | 0.804
Cc1ccccc1OCC(O)C(=O)N1CCC2(CC1)CN(C)C(=O)O2 (centres undefined) | 39.6
Cc1cnn(CCNCC(O)c2ccc(C(F)(F)F)cc2)c1 (centres undefined) | 23.3
c1csc(CN2C[C@H](OCC3CC3)[C@H]3COC[C@H]32)n1 | 12.6
O=c1c(=CS(=O)(=O)Nc2ccc(Cl)cc2)[nH]c(=O)n2cccc12 | -51.6
CCc1nc(C2CCCN2C(=O)c2cc(C3CC3)[nH]n2)no1 (centres undefined) | 9.32
CC(CNC(=O)c1cnc[nH]1)Oc1ccccc1Br (centres undefined) | 57.2
N#Cc1cc(F)ccc1CN1CCCC1Cn1cccn1 (centres undefined) | 66.7
CCCS(=O)(=O)N1CCO[C@H]2[C@@H](Oc3cccnc3)CC[C@@H]21 | 10.5
CCC(CN1CCCC1)NC(=O)C1(c2cccc(F)c2)CC1 (centres undefined) | 53.65
CCN1CCC(CC(=O)N[C@H](C(=O)O)c2cccc(F)c2F)CC1 | -2.39
COCCCNC(=O)c1cn(C(C)C)cc2c(=O)[nH]nc1-2 | 14.9
CC(C)c1cc(C2CCN(C(=O)Cn3nc4ccccc4n3)CC2)[nH]n1 | 53.2
O=c1cc2c(nn1CN1CCSCC1)CCC2 | 51
O=C(O)C1(Cc2ccc(Cl)cc2)CCN(c2ncccc2F)CC1 | 52
CCS(=O)(=O)N1C[C@H]2CN(c3cnn(C)c3)C(=O)[C@H]2C1 | 60
Cc1nc(N2CCCC2)nc2c1CCN(C(=O)C1CCC1)CC2 | -21.1
CN1[C@@H](C(=O)NCC2CC2)C[C@@H]2CN(Cc3ccoc3)C[C@@H]21 | 1.34

SMILES | INHIBITION [%]
COc1ccc(F)cc1-c1ccccc1CC1(C(=O)O)CCOCC1 | 26.7
Cc1cc(C)c2cc(CNC3CCCCC3)c3nn(C)c(=O)n3c2c1 | 73.8
C1CC(CN2CCc3c(nnn3CC3CC3)C2COCC2CC2)C1 (centres undefined) | 43.3
Cc1cc(C2CCC2)nc(N2CC(n3cccn3)C2)n1 | -9.91
CCn1nccc1CNC(=O)C1CCC1 | 21.8
Cn1cc(CN2CCCC(CCc3ccc(F)c(F)c3)C2)cn1 (centres undefined) | 38.6
Cc1cccc(C(=O)N2CCCN(Cc3cscn3)CC2)c1 | -33.7
CCN(Cc1ccccc1Cl)Cn1nc(C)c2c(C)onc2c1=O | 40.2
CCc1ncnc2c1CCN(C(=O)c1ccncc1F)CC2 | -49.3
O=C(C1CCCc2[nH]ncc21)N1CCCCCC1 (centres undefined) | 46.6
Cc1cccc(OCC(O)CN2CCC(c3ccn[nH]3)CC2)c1 (centres undefined) | 42
CCc1nnc(CN2CC(n3cccn3)C2)o1 | -110
CCNc1cc2c(nn1)CCN(C(=O)c1ccnc(C)n1)C2 | 7.75
O=C1CN(C(=O)c2cccc(C(F)(F)F)c2)CC(O)CN1CC1CC1 (centres undefined) | 25.3
COCC(O)CNc1ccc(C#N)cc1C(F)(F)F (centres undefined) | 77.7
COc1ccc(C2SCC(=O)Nc3ccsc32)cc1 (centres undefined) | 67.9
Cn1ncc2c1CCCN(C(=O)C1CCC1)C2 | 10.855
Cc1cc(C(F)(F)F)nc(CNc2nc(C)nc3c2cnn3C)n1 | 19.4
Cc1ccc2c(c1)C1(CC(=O)Nc3[nH]ncc31)C(=O)N2C (centres undefined) | 21.5
CC(=O)NCc1ccc(C(=O)N2CCCC2c2cnn(C)c2)o1 (centres undefined) | -1.88
COCCN1CCCC(c2ccnc3c(C(N)=O)cnn23)C1 (centres undefined) | 37.7
Cc1csc(CN2C[C@H](NC(=O)C3CCOCC3)[C@@H](C(C)C)C2)n1 | 42.5
Cc1nc(C(C)C)sc1C(=O)NCCNc1ncccc1C#N | -29.1

SMILES | INHIBITION [%]
CN(Cc1ccc(F)c(F)c1)C(=O)CCc1nc(-c2nnc[nH]2)no1 | 55.4
Cc1cccnc1NCCNC(=O)c1cnc(-c2cccs2)nc1O | 14.9
CN(Cc1ccsc1)C(=O)CN1CCCC(Cn2cncn2)C1 (centres undefined) | 17.5
CC(=O)NCc1ccc(C(=O)Nc2ccc3c(c2)C(=O)NC3)cc1 | -20
Cn1cnc2c(-c3ccccc3)nc(C3CCNCC3)cc21 | 38.5
Cc1cc(C)cc(NCCC(=O)NCc2cccnc2N(C)C)c1 | 23.7
Cc1nc(CCN)cc(N2CCCN(C(=O)c3ccco3)CC2)n1 | 50.3
O=C(CN1CCCC1Cn1cccn1)NCCOc1cccc(F)c1 (centres undefined) | 48.4
CNC(=O)C1CN(Cc2c[nH]cn2)CCN(C2CCOCC2)C1 (centres undefined) | 25.6
O=C(NC1CC1)C1[C@H]2CN(Cc3ccc(-c4cc[nH]n4)s3)C[C@@H]12 (some centres undefined) | 33.3
Cn1ccc(C(=O)N2CCC(Cc3cnc4[nH]ccc4c3)C2)n1 (centres undefined) | -77.5
CCCn1cc(NC(=O)c2cccc(CN3CC=CC3)c2)nn1 | -57.5
Cc1cnn(CC2CCCN2C(=O)c2csc(C(C)C)n2)c1 (centres undefined) | 35.3
CC(CNC(=O)N1CCN(Cc2ccon2)CC1)N(C)C1CC1 (centres undefined) | 4.62
Cc1cnccc1NCCNC(=O)C1CCCN(Cc2ccco2)C1 (centres undefined) | 24.3
CCOc1ccc(Cl)c(C(=O)NC)n1 | 49
CC1CS(=O)(=O)CCN1CCCc1ccc(C(F)(F)F)cc1 (centres undefined) | 10.1
Cc1ncsc1C(=O)N1CCC(c2ccc3c(NC(C)C)n[nH]c3n2)C1 (centres undefined) | -3.94
NC(=O)C1CCN(C(=O)NCCOc2ccc3c(c2)OCO3)C1 (centres undefined) | -69.3
CN(C)c1cc(CNC(=O)c2ccc(F)cc2)ccn1 | -7.35
CC(C)(C)NC(=O)COc1ccc(CNCc2ccccn2)cc1 | -6.39
O=C(NCC1CCOCC1)[C@@H]1C[C@@H]2[C@@H](CCN2Cc2nccs2)O1 | 21.1
CNC(=O)[C@H]1C[C@H]2CN(C(=O)Nc3ccccc3)C[C@@H]1O2 | -26.5

SMILES | INHIBITION [%]
O=C(COc1ccc(F)cc1F)N1CCOCC(O)(CN2CCCC2)C1 (centres undefined) | 11.8
COc1ccc(Cn2c(=O)n(C)c(=O)c3sccc32)cc1 | 75.7
CC(C)[C@H](NS(C)(=O)=O)C(=O)NCc1cc(-c2ccco2)nn1C | 54.5
CCNC(=O)[C@@H]1C[C@H](N)CN1c1cc(CC)nc(N(C)C)n1 | -69.6
O=C(c1cc(=O)c(OCc2ccccc2F)co1)N1CCSCC1 | 21.5
Cc1cc(C)nc(CN2CCOC(c3ccc(Cl)cc3)C2)n1 (centres undefined) | 41.5
O=C(N1CCOCC1)N1CCc2ncnc(Oc3cccnc3)c2CC1 | 0.734
COC(=O)c1ccc(C(=O)N2CCc3c(ncn3C3CC3)C2)cc1 | -36.95
N#CCCCN1CCCC1Cc1ccccc1 (centres undefined) | 53.6
CCOCC1CN(C(=O)c2cccn2C)Cc2cnn(CC3CC3)c21 (centres undefined) | 19
COc1cc2cc(C(=O)NCCC(=O)O)n(C)c2c(OC)c1OC | 11
COCCC(=O)NC(C)(C(N)=O)c1cccc(Cl)c1 (centres undefined) | 26.4
O=C(Nc1cc(-c2ccccc2)on1)N1CCN(CCO)CC1 | 43.9
CN1CCN(c2cc(Sc3cccs3)nc(N)n2)CC1CCO (centres undefined) | 50.2
Cc1ccc(CNCc2cccc3cccnc23)c(OC2CCOC2)c1 (centres undefined) | -62.1
CC(C)OC(=O)NCc1ccc(NCc2cnn(C(C)(C)C)c2)cc1 | 18.9
c1nc2n(c1CN1CCCCC1)CCN(C1CCOC1)CC2 (centres undefined) | -33.9
CC(C)N(C(=O)N1CCn2cncc2C1)C(C)C | 52.2
CN(C)Cc1ccnc(C2CCCN2Cc2cccc(F)c2F)n1 (centres undefined) | 15.9
c1coc(CN2CC[C@@H]3O[C@@H](COCc4ccncc4)CC[C@@H]32)c1 | 0.164
COCCNC(=O)c1ccoc1CN1c2ccccc2CC1C (centres undefined) | 20.9
Cc1nn(C)c(C)c1CN(C)C(=O)c1cc(NC(=O)C2CC2)n(C)n1 | 44.05
COc1c(C2CCCN2CC(=O)N(C)Cc2ccco2)c(C)nn1C (centres undefined) | 89.4

SMILES | INHIBITION [%]
CC(=O)N1CCC2(CCN(Cc3cccc(F)c3)CC2)CC1 | -12.1
CCC(C)CS(=O)(=O)NC(=O)C1CCC1 (centres undefined) | 62.3
O=C(Nc1ccc(-n2cccn2)cc1)N1CCC(O)C1 (centres undefined) | 42.3
CC(C)c1nc(CN2CCN(CC(O)c3ccccc3)CC2)no1 (centres undefined) | 21.5
COc1cc(NCC(c2ccccn2)N2CCOCC2)ncn1 (centres undefined) | 6.26
CCc1cnc(N2C[C@@H]3C[C@H](C(=O)NC4CCC4)[C@H](C2)O3)nc1 | 5.63
COc1ccc(-c2n[nH]cc2CNC2CCN(C3CC3)CC2)cc1 | -39.6
O=C(NCCc1nccs1)c1cn(CCN2CCNCC2)nn1 | -45
Cc1cccnc1CNCC1(O)CCCN(CC2CCCCC2)C1=O (centres undefined) | 15.1
CCN1CCCC1CNC(=O)CCSc1ccc2c(c1)OCCO2 (centres undefined) | 38.5
CC(=O)OC1CN(c2nc3c(C)cccc3s2)C1 | -45.6
CCC(C)NS(=O)(=O)c1ccc(C(=O)NC2(C#N)CCC2)cc1 (centres undefined) | 3.13
Cc1sc2nc(CCN)nc(N(C)CCCC3CCCO3)c2c1C (centres undefined) | 43.2
Cc1ncsc1CN1C[C@@H](OCC(=O)N(C)C)[C@H]2OCCC[C@H]21 | -31.3
COc1ccc2cnn(CC(=O)NC3CCCC3)c(=O)c2c1OC | 40.5
COCCCC(=O)NC1(c2cccc(Br)c2)CC1 | 32.5
CC(C)COC1CCN(C(=O)c2ccc(C(F)(F)F)[nH]c2=O)CC1 | 63.5
Cc1oc(-c2nc(C#N)c(NC(C)(C)C)o2)cc1S(=O)(=O)N1CCCC1 | 40.1
CN(CCc1ccccn1)C(=O)c1cn2c(n1)CNCC2 | 66.5
CCn1nc(C)c(NC(=O)CN2CC[C@@H](F)C2)c1C | 24.5
Cc1nc(NS(=O)(=O)c2cccc(F)c2C)no1 | 74.5
Cc1cccc(C(=O)NC2CCN(c3cnn(C)c3)C2=O)c1C (centres undefined) | 30.5

Reference: ChEMBL document CHEMBL4513216, “Probing the Open Global Health Chemical Diversity Library for Multistage-Active Starting Points for Next-Generation Antimalarials” (ACS Infect Dis, 2020)
